# Source: PubChem BioAssay AID2501 (Southern Research Specialized Biocontainment Screening …, 2010)
# Hit rate of the full screen: of about 2,200 compounds, about 1,200 (55%) were called active. Cut-off not given; nearly all actives show IC50 up to about 92 µM. The set was probably picked from earlier hits. The list shows a part of the results.
# Assay: counter assay for TAg ATPase ADP read-out – biochemical, ADP-Hunter, fluorescence, counter-screen (AID 2501);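 further: purified T antigen ATPase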
# Settings: series mostly up to 100 µM
row,SMILES,IC50
1,Cc1cc(=O)oc2c(N)c(O)ccc12,2.9 µM (active)
2,Oc1cccc(/C=N/NC(=S)NCCN2CCOCC2)c1O,7.38 µM (active)
3,Cc1ccc2c(cnn2C(=O)CCC(=O)NCc2ccccc2Cl)c1,inactive
4,CCOc1ccc(OC(=O)c2cccc(S(=O)(=O)N3CCN(C)CC3)c2)cc1,41.5 µM (active)
5,COc1cc(C=O)c(Cl)cc1OCC(N)=O,inactive
6,CCOc1cc2[nH]c(=O)n(Cc3ccc(C(=O)NCCCN4CCCC4=O)cc3)c(=O)c2cc1OCC,inactive
7,Cn1cccc1/C=N/N1CCN(c2ccccn2)CC1,7.28 µM (active)
8,CCCOc1ccccc1/C=C1\SC(N2CCCCC2)=NC1=O,inactive
9,N#Cc1nc(Cc2cccc3ccccc23)oc1NCCN1CCOCC1,inactive
10,CCC(=Nc1ccccc1O)C1=C(O)CC(c2ccccc2)CC1=O (stereo unspecified),8.32 µM (active)
11,O=c1c2ccccc2sn1-c1cc(S(=O)(=O)N2CCOCC2)ccc1N1CCCC1,12.5 µM (active)
12,CCCCn1c(N)c(N(CCOC)C(=O)c2cccc(S(=O)(=O)N(C)c3ccccc3)c2)c(=O)[nH]c1=O,inactive
13,Cc1c(N=C2NC(=O)/C(=C/c3ccc(O)cc3)S2)c(=O)n(-c2ccccc2)n1C,10 µM (active)
14,O=C(CCc1nnc(C2(c3ccc(Cl)cc3)CCC2)o1)N1CCCC(O)C1 (stereo unspecified),inactive
15,CCN(CC)c1ccc(NC(=O)COC(=O)COc2ccccc2[N+](=O)[O-])cc1,6.35 µM (active)
16,CN(C)c1ccc(NS(=O)(=O)c2ccc(Cl)cc2)cc1,5.63 µM (active)
17,O=[N+]([O-])c1ccc(SCCc2ccncc2)cc1,inactive
18,CCOC(=O)C1=C(O)/C(=C\c2ccc(O)c(OCC)c2)N=C1C,9.47 µM (active)
19,O=C(N/N=C/c1ccc(O)c(O)c1)c1cccc(S(=O)(=O)N2CCCCC2)c1,10.5 µM (active)
20,Cn1ccnc1SCC(=O)Nc1cccc(C(F)(F)F)c1,inactive
21,O=C(C[n+]1ccccc1)N/N=C/c1ccc(O)cc1,3.04 µM (active)
22,CCN(CC)c1ccc(NC(=O)c2cccc(C)c2OC)c(C)c1,14.9 µM (active)
23,CN(C)c1ccc(N2CC(C)(C)C2=O)cc1,3.63 µM (active)
24,COc1ccccc1N1CSC2=C(C#N)C(c3ccc(SC)cc3)CC(=O)N2C1 (stereo unspecified),27.8 µM (active)

row,SMILES,IC50
1,COc1ccc([C@@H]2[C@@H]3C(=O)N(C(C)(C)C)C(=O)[C@@H]3[C@]3(C)C(=O)N(c4ccc(C)cc4)C(=O)N23)cc1,inactive
2,COc1cc([C@@H]2Oc3cc(C4Oc5cc(O)cc(O)c5C(=O)[C@H]4O)ccc3O[C@H]2CO)ccc1O (stereo partly specified),31.4 µM (active)
3,O=[N+]([O-])c1ccc(C2(O)CN(c3ccccc3)C3=[N+]2CCS3)cc1 (stereo unspecified),inactive
4,O=C(c1ccc2ncsc2c1)N1CCN(c2ccc(O)cc2)CC1,3.9 µM (active)
5,COCCN=C1Sc2nc3c(C)cccc3cc2CN1Cc1ccco1,13.7 µM (active)
6,Cc1[nH]c2ccccc2c1-c1csc(NC(=O)CSCC(=O)O)n1,14.6 µM (active)
7,O=C1NN(c2ccccc2)C(=O)/C1=C\c1coc2ccc(O)cc2c1=O,10.7 µM (active)
8,CCCC(=O)N=c1sc2c(OC)ccc(OC)c2n1C,inactive
9,CCCN1CCN(C(=O)c2cc(COc3ccc4ncccc4c3)on2)CC1,inactive
10,COc1cc(/C=N/NS(=O)(=O)c2ccc(Br)cc2)ccc1O,14.6 µM (active)
11,CN(C)c1ccc(N=c2sc3ccccc3n2C)cc1,7.65 µM (active)
12,O=C1Nc2ccccc2/C1=N\N=C\c1ccc(O)c(O)c1,8.1 µM (active)
13,Cc1ccc(NC(=O)CN2C(=O)N/C(=C/c3cccn3-c3ccc(C(=O)O)cc3)C2=O)cc1,inactive
14,Cc1[nH]nc(Nc2ccc(O)cc2)c1[N+](=O)[O-],3.93 µM (active)
15,COc1ccc(OC)c(CCNC(=O)Cn2sc3nc(C)cc(C)c3c2=O)c1,inactive
16,O=C(O)C(c1ccccc1)N1C(=O)/C(=C\c2ccc(O)c(O)c2)SC1=S (stereo unspecified),8.33 µM (active)
17,N#C/C(=C\c1ccc(O)c(O)c1)C(=O)Nc1ccccc1,12.6 µM (active)
18,CC1=C(C#N)C(=O)NC(=O)/C1=C/c1ccc(-c2ccc(S(N)(=O)=O)cc2)o1,inactive
19,c1coc(-c2nnc(-c3ccco3)nn2)c1,inactive
20,CCN(CC)CCCN(C(=O)c1cccs1)c1nc(-c2ccc(OC)cc2)cs1,inactive
21,CCn1cnc2cc(NCc3ccc(N(C)C)cc3)ccc21,10.5 µM (active)
22,Nc1ccc2nc(CCCO)[nH]c2c1,2.74 µM (active)
23,COc1cc(O)c(C(C)=O)c(CC(=O)O)c1,inactive
24,N#CCCn1nc(-c2ccc(Br)cc2)cc1Nc1ccccc1NC(=O)C(F)(F)F,inactive

row,SMILES,IC50
1,CCN(CC)P(=O)(C(NC(=O)OC)C(F)(F)C(F)(F)C(F)(F)C(F)F)N(CC)CC (stereo unspecified),inactive
2,Cc1cccn2c(CN(C)CCC3CCCCO3)c(C(=O)N3CCCCC3)nc12 (stereo unspecified),inactive
3,COc1cc(/C=N/NC(=O)c2ccccc2O)ccc1OC(=O)CC1SC(=O)NC1=O (stereo unspecified),33.4 µM (active)
4,O=S1(=O)N=C(Nc2ccc(O)cc2)c2ccccc21,3.57 µM (active)
5,O=c1oc2ccccc2c2oc3cc(O)c(O)cc3c12,8.13 µM (active)
6,O=C1CCCN1CCCNC(=S)Nc1ccc(Nc2ccccc2)cc1,6.41 µM (active)
7,COc1cc(/C=N/n2c(-c3n[nH]c4c3CCC4)n[nH]c2=S)ccc1O,5.13 µM (active)
8,O=C(Nc1ccc(Nc2ccccc2)cc1)N1CCOCC1,3.84 µM (active)
9,S=c1[nH]nc(NCCCN2CCOCC2)s1,52.3 µM (active)
10,CC(=O)Nc1ccc(S(=O)(=O)Nc2nc3ccccc3nc2Nc2ccc(O)cc2)cc1,7.76 µM (active)
11,COc1cc(C2OCC3C(c4ccc(OC5OC(CO)C(O)C(O)C5O)c(OC)c4)OCC23)ccc1O (stereo unspecified),8.74 µM (active)
12,Cc1[nH]nc2c1C(C(C)c1ccccc1)C(C#N)=C(N)O2 (stereo unspecified),inactive
13,CCCCOC1(c2ccccc2)NC(=S)NN=C1c1ccccc1 (stereo unspecified),4.2 µM (active)
14,COC/C=C/C1=CC2=CC(=O)C(C)(O)C(=O)C2=CO1 (stereo unspecified),inactive
15,Cn1sc(=O)c2cc(S(=O)(=O)NC3CC3)ccc21,inactive
16,Cc1c(CCO)c(=O)n(C)n1C(=O)c1ccc(Cl)cc1,inactive
17,O=C(c1cccs1)N1CCN(C(=O)C2CCCO2)CC1 (stereo unspecified),inactive
18,Cc1ccc(NC(=O)NCCN2CCCCC2)cc1Cl,inactive
19,O=C(O)CC1(Cc2nc(-c3cccs3)no2)CCCC1,inactive
20,COc1cc(/C=C2\C(=O)ON=C2c2ccc(Cl)cc2)ccc1O,18.5 µM (active)
21,COc1cc(/C=N/N=C(\N)c2nonc2N)ccc1O,4.89 µM (active)
22,Cc1nonc1C1CCCN1C(=O)c1cc(COc2ccc(F)cc2F)on1 (stereo unspecified),inactive
23,Brc1ccc(-c2nn3c(-c4ccco4)nnc3s2)o1,inactive
24,COCCCNC(=O)c1cc2cc3cc(OC)ccc3nc2o1,inactive

row,SMILES,IC50
1,O=[N+]([O-])c1ccc(Sc2nc3ccccc3o2)c([N+](=O)[O-])c1,inactive
2,O=C(CN1CCN(c2ccc(O)cc2)CC1)Nc1cc(S(=O)(=O)N2CCOCC2)ccc1Cl,6.43 µM (active)
3,N=C1/C(=C/c2ccc(Br)o2)C(=O)N=C2SC(CC(=O)N3CCCC3)=NN12,inactive
4,Nc1cc(C(=O)O)c(N)c2c1C(=O)c1ccccc1C2=O,14.7 µM (active)
5,CCCn1c(SCC(=O)N2CCCC(C)C2)nnc1-c1ccccn1 (stereo unspecified),inactive
6,NC(=S)N=Nc1ccc(NN=C(N)N)cc1,6.85 µM (active)
7,COc1cc(/C=N/Nc2nncn2/N=C/c2ccc(O)c(OC)c2)ccc1O,4.48 µM (active)
8,O=C1N/C(=C\c2ccc(O)cc2)C(O)=C1C=NCc1ccccc1,5.69 µM (active)
9,COc1ccc(N2C(=O)/C(=C\c3ccco3)N=C2SCC(=O)NC(C)C)cc1Cl,inactive
10,O=C(c1ccco1)N1CCN(C(=O)N2CCCC2)CC1,inactive
11,O=C1NC(=S)CN1c1ccccc1,inactive
12,CC(C)NC(=O)C1CCN(C2CCN(Cc3ccc4cccc(F)c4n3)CC2)CC1,inactive
13,Cc1cc(=O)[nH]c2ccc(S(=O)(=O)Nc3ccc(O)cc3)cc12,7.34 µM (active)
14,O=C(COC(=O)C1CC1)c1c[nH]c2ccccc12,inactive
15,COc1ccc(C2C3=C(N=C4SCC(=O)N42)c2ccccc2CC3)cc1 (stereo unspecified),inactive
16,O=c1cc(-c2ccc(O)cc2)oc2cc(O)c(C3OC(CO)C(O)C(O)C3O)c(O)c12 (stereo unspecified),18.6 µM (active)
17,O=C1CC(=O)N(Cc2ccco2)C(=O)N1,inactive
18,Cc1sc(NC(=O)C2C3CCC(O3)C2C(=O)O)c(C(=O)OC(C)C)c1-c1ccc(Cl)cc1 (stereo unspecified),inactive
19,COc1ccc(NC2CCCN(C(=O)c3ccc(OC)o3)C2)cc1 (stereo unspecified),10.4 µM (active)
20,CC(C)c1ccc(S(=O)(=O)N2CCN(CCC(=O)Nc3ccc(N(C)C)cc3)CC2)cc1,12 µM (active)
21,CC(C)(C)c1ccc(-c2nc(O)c(CC(=O)O)s2)cc1,inactive
22,Cc1ccc(-n2c(=O)c3c4c(sc3n3c(=S)[nH]nc23)CCC4)cc1,14.2 µM (active)
23,C/C(=C/c1oc2ccc(O)cc2c1[N+](=O)[O-])N(C)C,5.75 µM (active)
24,COc1ccccc1NC(=O)COc1ccc(/C=N/n2cnnc2)cc1OC,inactive
